According to PubChem BioAssay AID1159580 (chemical genetic matrix, 2015):
In all, about 5,500 compounds went through this assay and about 2,000 (36%) were called active. Roughly 18% stayed inconclusive and do not appear here. No stated cut-off is given here; in the data, active means normalized growth mostly below about 0.91 (no sharp cut-off); inconclusive means no clear call, values can overlap the other calls; inactive means mostly above about 0.92. The list shows a part of the results.

Assay: chemical genetic growth profiling, strain panel (AID 1159580);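 further: tested at 20 µM; growth read once vehicle control cultures reached saturation at 30 °C; 1 = growth at the plate median or of vehicle wells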
Details: S. cerevisiae deletion strains, growth OD
[1] = locus YDL101C, strain DUN1, stronger effect = lower value
[2] = locus YHR030C, strain SLT2, stronger effect = lower value
[3] = locus YAR019C, strain CDC15, stronger effect = lower value
[4] = locus YBL105C, strain PKC1, stronger effect = lower value
[5] = locus YBR135W, strain CKS1, stronger effect = lower value
[6] = locus YBR136W, strain MEC1, stronger effect = lower value
[7] = locus YBR160W, strain CDC28, stronger effect = lower value
[8] = locus YDL017W, strain CDC7, stronger effect = lower value
[9] = locus YDL028C, strain MPS1, stronger effect = lower value
[10] = locus YDL108W, strain KIN28, stronger effect = lower value
[11] = locus YDL132W, strain cdc53, stronger effect = lower value
[12] = locus YDL214C, strain PRR2, stronger effect = lower value
[13] = locus YDR052C, strain DBF4, stronger effect = lower value
[14] = locus YDR054C, strain cdc34, stronger effect = lower value
[15] = locus YDR226W, strain ADK1, stronger effect = lower value
[16] = locus YDR477W, strain SNF1, stronger effect = lower value
[17] = locus YER123W, strain YCK3, stronger effect = lower value
[18] = locus YER133W, strain GLC7, stronger effect = lower value
[19] = locus YFL009W, strain cdc4, stronger effect = lower value
[20] = locus YFL029C, strain CAK1, stronger effect = lower value
[21] = locus YFR003C, strain YPI1, stronger effect = lower value
[22] = locus YFR019W, strain FAB1, stronger effect = lower value
[23] = locus YFR028C, strain CDC14, stronger effect = lower value
[24] = locus YGR040W, strain KSS1, stronger effect = lower value
[25] = locus YGR052W, strain FMP48, stronger effect = lower value
[26] = locus YGR092W, strain DBF2, stronger effect = lower value
[27] = locus YHR079C, strain IRE1, stronger effect = lower value
[28] = locus YHR082C, strain KSP1, stronger effect = lower value
[29] = locus YHR205W, strain SCH9, stronger effect = lower value
[30] = locus YIL147C, strain SLN1, stronger effect = lower value
[31] = locus YJL095W, strain BCK1, stronger effect = lower value
[32] = locus YJL128C, strain PBS2, stronger effect = lower value
[33] = locus YJL157C, strain FAR1, stronger effect = lower value
[34] = locus YJR016C, strain ILV3, stronger effect = lower value
[35] = locus YJR066W, strain TOR1 (second series), stronger effect = lower value
[36] = locus YJR066W, strain TOR1, stronger effect = lower value
[37] = locus YKL048C, strain ELM1, stronger effect = lower value
[38] = locus YKL067W, strain YNK1, stronger effect = lower value
[39] = locus YKL101W, strain HSL1, stronger effect = lower value
[40] = locus YKL193C, strain SDS22, stronger effect = lower value
[41] = locus YKL203C, strain TOR2, stronger effect = lower value
[42] = locus YLR113W, strain HOG1, stronger effect = lower value
[43] = locus YLR133W, strain CKI1, stronger effect = lower value
[44] = locus YLR403W, strain SFP1, stronger effect = lower value
[45] = locus YML070W, strain DAK1, stronger effect = lower value
[46] = locus YMR001C, strain CDC5, stronger effect = lower value
[47] = locus YMR205C, strain PFK2 (second series), stronger effect = lower value
[48] = locus YMR277W, strain FCP1, stronger effect = lower value
[49] = locus YNL006W, strain LST8, stronger effect = lower value
[50] = locus YNL020C, strain ARK1, stronger effect = lower value
[51] = locus YNL161W, strain CBK1, stronger effect = lower value
[52] = locus YNL183C, strain NPR1, stronger effect = lower value
[53] = locus YNL207W, strain RIO2, stronger effect = lower value
[54] = locus YNL222W, strain SSU72, stronger effect = lower value
[55] = locus YNL307C, strain MCK1 (second series), stronger effect = lower value
[56] = locus YOL078W, strain AVO1, stronger effect = lower value
[57] = locus YOL136C, strain PFK27, stronger effect = lower value
[58] = locus YOR061W, strain CKA2, stronger effect = lower value
[59] = locus YOR119C, strain RIO1, stronger effect = lower value
[60] = locus YOR231W, strain MKK1, stronger effect = lower value
[61] = locus YOR329C, strain SCD5, stronger effect = lower value
[62] = locus YPL031C, strain PHO85, stronger effect = lower value
[63] = locus YPL153C, strain RAD53, stronger effect = lower value
[64] = locus YPL204W, strain HRR25, stronger effect = lower value
[65] = locus YPL209C, strain IPL1, stronger effect = lower value
[66] = locus YPL256C, strain CLN2, stronger effect = lower value
[67] = locus YPR025C, strain CCL1, stronger effect = lower value
[68] = locus YPR106W, strain ISR1, stronger effect = lower value
[69] = locus YPR111W, strain DBF20, stronger effect = lower value
[70] = strain NNK1, stronger effect = lower value
[71] = strain TSCII, stronger effect = lower value

Measured: normalized growth

COc1c(Br)cc(/C(N)=N\OC(=O)c2c(-c3c(Cl)cccc3Cl)noc2C)cc1Br
inactive: locus YAL013W, strain DEP1, stronger effect = lower value 1.03 | locus YBR229C, strain ROT2, stronger effect = lower value 1.01 | [1] 1 | locus YDR150W, strain NUM1, stronger effect = lower value 1.02 | locus YEL061C, strain CIN8, stronger effect = lower value 0.983 | locus YGR078C, strain PAC10, stronger effect = lower value 1.02 | [2] 1.08 | locus YHR087W, strain rtc3, stronger effect = lower value 1.02 | locus YJR043C, strain POL32, stronger effect = lower value 1.01 | locus YJR075W, strain HOC1, stronger effect = lower value 1.01 | locus YKL190W, strain CNB1, stronger effect = lower value 1.01 | locus YLR039C, strain RIC1, stronger effect = lower value 1.09 | locus YLR058C, strain SHM2 (second series), stronger effect = lower value 1.01 | locus YLR085C, strain ARP6, stronger effect = lower value 1.13 | locus YLR262C, strain YPT6, stronger effect = lower value 1.04 | locus YML094W, strain GIM5, stronger effect = lower value 1.04 | locus YMR219W, strain ESC1, stronger effect = lower value 1.01 | locus YMR263W, strain SAP30, stronger effect = lower value 1 | locus YMR307W, strain GAS1, stronger effect = lower value 1.05 | locus YNL153C, strain GIM3, stronger effect = lower value 0.998 | locus YNL298W, strain CLA4 (second series), stronger effect = lower value 1.05 | locus YNL322C, strain KRE1, stronger effect = lower value 1.01 | locus YNR030W, strain Alg12, stronger effect = lower value 1.03 | locus YPL055C, strain LGE1, stronger effect = lower value 1.07 | locus YPL241C, strain CIN2, stronger effect = lower value 0.98 | locus YPR135W, strain CTF4, stronger effect = lower value 1.17

Cc1onc(-c2c(Cl)cccc2Cl)c1C(=O)O/N=C(/N)Cc1ccc(C(C)(C)C)cc1
active: [2] 1.22 [resistant]
inactive: [3] 0.991 | [4] 0.986 | [5] 0.988 | [6] 0.995 | [7] 0.983 | [8] 0.988 | [9] 0.993 | [1] 0.986 | [10] 0.989 | [11] 0.983 | [12] 0.982 | [13] 0.987 | [14] 0.989 | [15] 0.993 | [16] 1 | [17] 0.998 | [18] 0.999 | [19] 0.987 | [20] 0.986 | [21] 0.996 | [22] 0.995 | [23] 0.989 | [24] 0.999 | [25] 1.15 | [26] 0.983 | [27] 1.12 | [28] 1.16 | [29] 0.993 | [30] 0.987 | [31] 1.15 | [32] 0.953 | [33] 0.991 | [34] 0.992 | [35] 0.986 | [36] 1.17 | [37] 0.999 | [38] 1 | [39] 0.998 | [40] 0.989 | [41] 1.06 | [42] 1.08 | [43] 0.991 | [44] 0.994 | [45] 0.99 | [46] 0.989 | [47] 1 | [48] 0.994 | [49] 0.994 | [50] 1.01 | [51] 0.995 | [52] 1.14 | [53] 0.992 | [54] 0.987 | [55] 0.995 | [56] 0.985 | [57] 1.02 | [58] 1.01 | [59] 1.05 | [60] 1.08 | [61] 0.997 | [62] 1.02 | [63] 1 | [64] 1.02 | [65] 1 | [66] 1.1 | [67] 0.986 | [68] 0.994 | [69] 0.988 | [70] 0.997 | [71] 0.99

Cc1onc(-c2c(F)cccc2Cl)c1/C(N)=N\OC(=O)c1ccc(C(C)(C)C)cc1
inactive: [3] 0.989 | [4] 0.998 | [5] 0.985 | [6] 0.986 | [7] 0.989 | [8] 0.993 | [9] 0.985 | [1] 0.98 | [10] 0.978 | [11] 0.989 | [12] 0.971 | [13] 0.994 | [14] 1 | [15] 0.989 | [16] 0.976 | [17] 0.948 | [18] 0.967 | [19] 0.987 | [20] 1 | [21] 0.997 | [22] 0.982 | [23] 0.984 | [24] 0.975 | [25] 1.1 | [26] 1 | [27] 1.08 | [28] 1.11 | [29] 0.986 | [30] 0.981 | [31] 1.11 | [32] 0.957 | [33] 0.963 | [34] 0.982 | [35] 0.932 | [36] 1.12 | [37] 0.983 | [38] 0.994 | [39] 0.972 | [40] 0.991 | [41] 1.05 | [42] 1 | [43] 0.988 | [44] 0.968 | [45] 0.966 | [46] 0.987 | [47] 0.987 | [48] 0.992 | [49] 0.988 | [50] 0.978 | [51] 0.991 | [52] 1.11 | [53] 0.99 | [54] 0.99 | [55] 0.998 | [56] 0.982 | [57] 0.956 | [58] 0.967 | [59] 1.02 | [60] 1.05 | [61] 0.996 | [62] 0.991 | [63] 0.973 | [64] 0.979 | [65] 0.993 | [66] 1.05 | [67] 0.99 | [68] 0.988 | [69] 0.986 | [70] 0.99 | [71] 0.99
active: [2] 1.17 [resistant]
